Assay [1] deals with Luciferin 4-monooxygenase (Photinus pyralis) (UniProt P08659). The experiment in a line: qHTS assay to identify small molecule inhibitors of firefly luciferase (AID 1224835). Further: nearly all actives have a fitted effect of over 25% in size. Further: potency means the concentration at half of the fitted maximal effect. The procedure, abridged: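 Quantitative HTS format; KM concentrations of both substrates. Purified P. pyralis FLuc activity quantified from luminescence images.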
Assay [2] deals with Nuclear receptor subfamily 1 group I member 3 (Homo sapiens) (UniProt Q14994). The experiment in a line: qHTS assay to identify small molecule antagonists of the constitutive androstane receptor (CAR) signaling pathway (AID 1224838).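 Further: HepG2 cells stably expressing hCAR with CYP2B6 luciferase reporter stimulated by CITCO; nearly all actives have a fitted effect of over 40% in size.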 Further: potency means the concentration at half of the fitted maximal effect. In a few lines:
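Reporter luminescence was quantified after 24 h exposure of hCAR/CYP2B6-2.2kb double-stable HepG2 cells to compounds at 15 concentrations in the presence of 50 nM CITCO final.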
In general terms: In qHTS, concentration-response curves come from the screen itself.

Assay [3] has the same target. The experiment in a line: qHTS assay to identify small molecule agonists of the constitutive androstane receptor (CAR) signaling pathway (AID 1224839). Further: nearly all actives have a fitted effect of over 15% in size. Further: potency means the concentration at half of the fitted maximal effect. The procedure, abridged:
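Luminescent ONE-Glo read-out after 24 hr, 37 C exposure of double-stable HepG2-CYP2B6-hCAR reporter cells to a 15-point compound series, in the presence of 0.75 uM PK11195 (final).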

The nature of assay [4]: qHTS assay to identify small molecule antagonists of the estrogen related receptor signaling pathway with the pleiotropic PPARgamma coactivator (PGC) from Tox21 10K library - cell viability counter screen (AID 1224840; active means well fitted cell-killing curve with a large enough effect in the repeat runs, not every such curve was filed as active; further: nearly all actives have a fitted effect of over 40% in size; further: potency means the concentration at half of the fitted maximal effect). In a few lines: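 Here the PGC/ERR cells serve as a cytotoxicity control: they are exposed to compounds for 17.5 hours at 37 C, and live-cell signal is quantified using CellTiter-Fluor fluorescence.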

The target of assay [5] is Thyrotropin receptor (Homo sapiens) (UniProt P16473). The experiment in a line: qHTS assay to identify small molecule agonists of the thyroid stimulating hormone receptor (TSHR) signaling pathway (AID 1224843; calls by dose curve; further: nearly all actives have a fitted effect of over 45% in size; further: potency means the concentration at half of the fitted maximal effect). In a few lines: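 Cell line HEK293 with TSHR; density 800/well. Exposure 30 min RT. Readout HTRF cAMP (cAMP-d2/anti-cAMP-cryptate), 1 h RT before reading.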
Assay [6] can be described thus: qHTS assay to identify small molecule agonists of the hypoxia (HIF-1) signaling pathway - cell viability counter screen (AID 1224844; calls by dose curve; further: nearly all actives have a fitted effect of over 50% in size; further: potency means the concentration at half of the fitted maximal effect). The procedure, abridged:
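Multiplexed with the HRE beta-lactamase assay, this viability read used CellTiter-Glo luminescence (30 min, RT) on HRE-bla ME-180 cells treated 17 hrs with compounds in 0.5% dialyzed FBS medium.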

Assay [7] in a line: qHTS assay to identify small molecule antagonists of the constitutive androstane receptor (CAR) signaling pathway - cell viability counter screen (AID 1224837). Further: nearly all actives have a fitted effect of over 45% in size. Further: potency means the concentration at half of the fitted maximal effect. The procedure, abridged:
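Using CellTiter-Fluor, viability is scored in HepG2 cells stably carrying hCAR and a 2.2kb CYP2B6 reporter after 23 hr compound exposure across 15 concentrations, with CITCO present at 50 nM.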

Assay [8] in a line: qHTS assay to identify small molecule antagonists of the estrogen related receptor signaling pathway with the pleiotropic PPARgamma coactivator (PGC) from Tox21 10K library (AID 1224841; call rule not given here; further: actives are mostly falling curves and most rising ones were filed inactive; nearly all actives have a fitted effect of over 50% in size; further: potency means the concentration at half of the fitted maximal effect). The procedure, abridged:
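Each well held 2,000 PGC/ERR cells, pre-incubated six hours (37 C, 5% CO2). Test substances in DMSO were added by pin tool and left for 18 h at 37 C before luciferase detection by One-Glo.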

Assay [9] can be described thus: qHTS assay to identify small molecule agonists of the estrogen related receptor signaling pathway with the pleiotropic PPARgamma coactivator (PGC) from Tox21 10K library (AID 1224842). Further: nearly all actives have a fitted effect of over 15% in size. The procedure, abridged: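 PGC/ERR reporter cells (NTP line) were seeded 2,000 per well, rested 6 h at 37 C/5% CO2, then pin-dosed with compounds in DMSO for 18 h at 37 C; luciferase read by One-Glo luminescence after 30 min at room temperature.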

A short description of assay [10]: qHTS assay to identify small molecule agonists of the constitutive androstane receptor (CAR) signaling pathway - cell viability counter screen (AID 1224836). Further: series mostly up to about 92 µM; nearly all actives have a fitted effect of over 45% in size. In a few lines:
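Cell viability multiplexed with the CAR agonist screen: CellTiter-Fluor fluorescence after 23 hr at 37 C. HepG2-CYP2B6-hCAR cells got compounds at 15 concentrations with PK11195 at 0.75 uM final.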

Inconclusive results are not listed. Unmarked numbers belong to inactive results. Active and inactive are the calls of the source. Unless noted, the call rests on the fitted dose curve; in most records, active means well fitted curve in the direction sought with a large enough effect in the repeat runs; inconclusive means weak or mixed curves; inactive means no such curve, though single readings can be large; an effect the other way counts as inactive or inconclusive.

Sequence of Thyrotropin receptor (Homo sapiens) (P16473 whole entry, looked up): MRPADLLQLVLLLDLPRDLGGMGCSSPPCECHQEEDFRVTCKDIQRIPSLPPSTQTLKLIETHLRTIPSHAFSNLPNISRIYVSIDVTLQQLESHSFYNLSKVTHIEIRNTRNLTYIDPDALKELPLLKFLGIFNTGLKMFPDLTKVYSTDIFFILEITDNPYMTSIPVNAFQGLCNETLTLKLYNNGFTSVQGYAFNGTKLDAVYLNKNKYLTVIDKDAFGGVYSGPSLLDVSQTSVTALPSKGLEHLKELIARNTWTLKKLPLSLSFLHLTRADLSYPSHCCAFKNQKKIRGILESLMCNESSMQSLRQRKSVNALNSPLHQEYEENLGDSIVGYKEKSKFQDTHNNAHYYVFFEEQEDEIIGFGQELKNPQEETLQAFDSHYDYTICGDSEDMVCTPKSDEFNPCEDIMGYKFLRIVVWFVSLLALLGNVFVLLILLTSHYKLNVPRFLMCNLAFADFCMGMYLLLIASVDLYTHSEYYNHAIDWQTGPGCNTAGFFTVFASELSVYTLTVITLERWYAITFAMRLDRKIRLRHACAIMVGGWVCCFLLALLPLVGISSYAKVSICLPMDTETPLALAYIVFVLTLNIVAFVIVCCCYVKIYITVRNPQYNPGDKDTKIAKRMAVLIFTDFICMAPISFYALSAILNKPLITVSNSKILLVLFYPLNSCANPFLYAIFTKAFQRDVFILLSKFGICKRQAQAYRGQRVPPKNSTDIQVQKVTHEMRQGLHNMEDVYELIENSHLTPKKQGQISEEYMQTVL
Sequence of Luciferin 4-monooxygenase (Photinus pyralis) (P08659 whole entry, looked up): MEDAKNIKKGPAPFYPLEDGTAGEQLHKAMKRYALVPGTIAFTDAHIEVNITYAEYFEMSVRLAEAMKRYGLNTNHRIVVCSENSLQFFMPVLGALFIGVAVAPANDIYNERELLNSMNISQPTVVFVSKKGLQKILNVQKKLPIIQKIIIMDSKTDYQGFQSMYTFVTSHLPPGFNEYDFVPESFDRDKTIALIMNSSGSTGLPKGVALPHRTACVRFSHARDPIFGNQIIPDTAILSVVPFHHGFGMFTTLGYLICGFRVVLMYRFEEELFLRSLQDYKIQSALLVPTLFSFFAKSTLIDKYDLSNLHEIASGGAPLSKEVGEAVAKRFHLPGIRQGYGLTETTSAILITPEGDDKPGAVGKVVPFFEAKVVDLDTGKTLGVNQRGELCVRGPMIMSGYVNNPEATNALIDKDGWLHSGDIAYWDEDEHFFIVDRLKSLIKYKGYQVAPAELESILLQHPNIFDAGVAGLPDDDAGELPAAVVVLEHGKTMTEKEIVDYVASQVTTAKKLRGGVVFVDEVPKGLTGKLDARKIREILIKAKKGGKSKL
Sequence of Nuclear receptor subfamily 1 group I member 3 (Homo sapiens) (Q14994 whole entry, looked up): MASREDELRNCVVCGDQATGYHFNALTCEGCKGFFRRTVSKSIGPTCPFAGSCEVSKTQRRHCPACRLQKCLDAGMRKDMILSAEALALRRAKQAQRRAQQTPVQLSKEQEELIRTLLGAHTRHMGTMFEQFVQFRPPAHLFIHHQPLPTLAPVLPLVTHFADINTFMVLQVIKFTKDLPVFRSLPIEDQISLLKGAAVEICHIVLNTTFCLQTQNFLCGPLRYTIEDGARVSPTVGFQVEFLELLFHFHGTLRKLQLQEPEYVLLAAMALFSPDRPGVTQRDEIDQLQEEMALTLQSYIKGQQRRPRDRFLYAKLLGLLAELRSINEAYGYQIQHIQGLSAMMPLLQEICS

As to `Nc1ccc([N+](=O)[O-])cc1[N+](=O)[O-]`, the Potency entry in [1], in assay [2], in [3], in assay [4], in assay [5] and in [6] was “inactive” in each case.

Regarding `C/C(=C\c1ccccc1)[N+](=O)[O-]`, the Potency was 30.6 µM (active) in assay [7], 24.3 µM (active) in [2], 30.6 µM (active) in assay [8] and 38.9 µM (active) in [6]. Further, the Potency entry in assay [3] and in [9] was “inactive” each time.

`CC(C)N(CCC(C(N)=O)(c1ccccc1)c1ccccn1)C(C)C` (stereo unspecified): the Potency entry in assay [10], in [2], in assay [3], in assay [4] and in assay [6] was “inactive” throughout.

As to `CC(C)(C)C(O)C(Oc1ccc(Cl)cc1)n1cncn1` (stereo unspecified), the Potency result in assay [1], in assay [2] and in assay [4] was “inactive” throughout.

Turning to `O=[N+]([O-])C(Br)(CO)CO`, the Potency entry in assay [10], in assay [3] and in [8] was “inactive” throughout. The Potency in [5] was 30.6 µM (active).

For the compound `C=CC(=O)OC`, the Potency result in assay [10], in assay [7], in [2], in [3] and in assay [6] was “inactive” each time.

Regarding `C=CCN1CC[C@]23c4c5ccc(O)c4O[C@H]2C(=O)CC[C@@]3(O)[C@H]1C5`, the Potency result in assay [7], in [4], in [8], in [9], in assay [5] and in [6] was “inactive” each time.

For `COP(=S)(OC)Oc1ccc([N+](=O)[O-])cc1Cl`, the Potency in [1] is 35.6 µM (active). Moreover, the Potency entry in [2], in assay [9] and in assay [6] was “inactive” throughout.

With `CN1C(=O)C(O)N=C(c2ccccc2)c2cc(Cl)ccc21` (stereo unspecified), the Potency result in assay [1] and in assay [9] was “inactive” throughout.

For `Cl/C=C\C[N+]12CN3CN(CN(C3)C1)C2`, the Potency result in [1], in assay [3], in [4], in assay [8], in assay [9] and in [5] was “inactive” in each case. In assay [2], the Potency is 61.1 µM (active).

Consider `CNP(=O)(OC)Oc1ccc(C(C)(C)C)cc1Cl` (stereo unspecified), for which the Potency result in assay [2], in assay [4], in assay [9], in assay [5] and in [6] was “inactive” each time. Besides, in assay [3], the Potency is 48.6 µM (active).

`C=CC[C@]1(O)CC[C@H]2[C@@H]3CCC4=CC(=O)CCC4=C3C=C[C@@]21C`: the Potency entry in assay [1], in assay [4] and in [9] was “inactive” throughout.

As to `O=C(Nc1ccccc1)Nc1cnns1`, the Potency result in assay [2], in [4], in [8], in assay [9], in [5] and in assay [6] was “inactive” each time.

Regarding `N#CCc1ccccc1`, the Potency entry in assay [1], in assay [2], in assay [3], in [4], in [5] and in assay [6] was “inactive” throughout.

On to `Oc1ccc(Cl)c(Cl)c1Cl`, for which the Potency result in [7], in assay [2], in assay [3] and in [5] was “inactive” each time.

On to `CC[C@H]1C[C@H]2[C@@H]3CCC4=CC(=O)CC[C@@H]4[C@H]3CC[C@]2(C)[C@H]1O`, for which the Potency entry in [10], in assay [7], in assay [2], in assay [3], in assay [4] and in assay [9] was “inactive” each time. Moreover, the Potency result in assay [5] and in assay [6] was “inactive” throughout.

For the compound `Clc1ccc(C2(Cn3cncn3)CC(Br)CO2)c(Cl)c1` (stereo unspecified), the Potency entry in assay [1], in assay [2], in assay [9], in assay [5] and in assay [6] was “inactive” in each case. Also, the results for the Potency in assay [3] and in assay [8] were 60.8 µM (active) and 24.2 µM (active), respectively.

As for `N#Cc1cc(I)c(O)c(I)c1`, the figures for the Potency in [2] and in assay [8] were 61.1 µM (active) and 30.6 µM (active), respectively. The Potency entry in [3], in [9], in assay [5] and in assay [6] was “inactive” each time.

In the case of `CCOC(=O)[C@]1(c2ccccc2)Oc2ccccc2[C@@H]1N`, the Potency result in [1], in assay [3] and in assay [6] was “inactive” each time.

Turning to `CCc1ccc(C(=O)NN(C(=O)c2cc(C)cc(C)c2)C(C)(C)C)cc1`, the Potency result in assay [1], in [2], in [4], in assay [9] and in assay [6] was “inactive” throughout. In assay [5], the Potency is 15.4 µM (active).

As to `CCCCCC[N+](=O)[O-]`, the Potency entry in [10], in assay [7], in assay [2], in [3], in assay [4] and in assay [5] was “inactive” throughout. Also, the Potency entry in assay [6] is “inactive”.

As to `CCOP(=O)(OCC)O/C(=C/Cl)c1ccc(Cl)cc1Cl`, the Potency entry in assay [1], in assay [2], in assay [9] and in assay [6] was “inactive” throughout. Besides, the Potency in [3] is 27.3 µM (active).

Regarding `O=C(Nc1ccccc1)Nc1ccnc(Cl)c1`, the results for the Potency in [1] and in [4] were 15.9 µM (active) and 61.1 µM (active), respectively. Also, the Potency entry in assay [9] and in assay [6] was “inactive” throughout.

Turning to `Cc1ccccc1C(=O)Nc1cccc(OC(C)C)c1`, the Potency result in assay [10], in [7], in assay [2] and in [4] was “inactive” each time. Besides, the Potency in assay [6] was 27.5 µM (active).

As for `COc1cc(CC(C)N)cc2c1OCO2` (stereo unspecified), the Potency result in [1], in assay [2], in assay [3], in assay [4], in assay [9] and in assay [5] was “inactive” in each case. In addition, the Potency entry in assay [6] was “inactive”.

These data come from PubChem BioAssay (Tox21).
